# Screening results (PubChem BioAssay)
# DAX1 inh-1 – DAX1 (NR0B1) inhibitors on StAR promoter, primary screen, cell-based, luminescence, SF-1 (NR5A1), full-length DAX-1. HEK293T StAR-luciferase reporter, SF-1/DAX-1 repression relief. inhibition, % at 6.8 µM. 370,000 tested, 1.1% active. AID 652010, 2013;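 active = inhibition above the mean over all tested compounds plus 3 SD, cut at about 3.6% in these data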;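 also: 0% = DAX-1 cells with DMSO and 100% = cells lacking DAX-1 with DMSO; higher inhibition means more luminescence from relief of DAX-1 repression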
# ssDAF-12 act – S. stercoralis DAF-12 nuclear receptor activators, primary screen, cell-based, luminescence, HEK293, GRIP1 co-expression, lit1-tk-luc. HEK293 ssDAF-12/GRIP1 lit1-tk-luc reporter; % of 3 µM dafachronic acid response. activation, % at 6.8 µM. 370,000 tested, 1% active;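 active = activation above the mean over all tested compounds plus 3 SD, cut at about 0.9% in these data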;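 also: 0% = DMSO-only wells and 100% = 3 µM delta7-dafachronic acid wells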
# hcDAF12 agonist – H. contortus DAF-12 nuclear receptor activators, primary screen, cell-based, luminescence, HEK293, lit1-tk-luc reporter. HEK293 hcDAF-12 lit1-tk-luc reporter; 0% DMSO, 100% Δ7-dafachronic acid. activation, % at 6.8 µM. 370,000 tested, 1.4% active. AID 652067, 2013;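 active = activation above the mean of all tested compounds plus 3 SD, cut at about 5.5% in these data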;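 also: 100% = response to 3 µM Δ7-dafachronic acid high control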
# hgDAF12 agonist – H. glycines DAF-12 receptor agonists, primary screen, cell-based, luminescence, HEK293, GAL4 fusion, UAS-luciferase | Nuclear hormone receptor DAF-12 (Heterodera glycines), GAL4 fusion | HEK293 GAL4-hgDAF12 UAS-luciferase reporter, agonist luminescence; normalized to butyrate control | activation, % at 6.8 µM | 370,000 tested, 1.8% active | AID 687014, 2013;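 active = activation above a cutoff set at the mean of all screened compounds plus 3 SD, cut at about 10% in these data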;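 also: 0% = DMSO wells and 100% = sodium butyrate wells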
# DAX1 inh-2 – DAX1 (NR0B1) inhibitors, primary screen, cell-based, HEK293, Gal4-DAX1, luciferase luminescence | Nuclear receptor subfamily 0 group B member 1 (Homo sapiens), P51843 | HEK293 Gal4-DAX1 luciferase reporter | inhibition, % at 6.75 µM | 340,000 tested, 0.99% active | AID 504766, 2011;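 active = inhibition above the mean over all tested compounds plus 3 SD, cut at about 4.2% in these data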;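 also: 0% = DAX1-transfected cells with DMSO and 100% = empty-vector control cells with DMSO; inhibition shows as a rise in luminescence from relieved DAX1 repression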
# Target sequence (P51843 207-470 limits assumed): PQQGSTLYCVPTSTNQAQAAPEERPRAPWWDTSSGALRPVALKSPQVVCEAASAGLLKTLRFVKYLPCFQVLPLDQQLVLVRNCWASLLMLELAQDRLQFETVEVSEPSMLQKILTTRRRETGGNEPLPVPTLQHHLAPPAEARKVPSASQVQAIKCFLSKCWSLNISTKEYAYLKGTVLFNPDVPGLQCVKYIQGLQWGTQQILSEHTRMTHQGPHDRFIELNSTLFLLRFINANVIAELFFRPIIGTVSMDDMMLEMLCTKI
# AHR activator – AHR activators, primary screen, cell-based, luminescence, luciferase reporter, human; Aryl hydrocarbon receptor (Homo sapiens), P35869; AHR-responsive luciferase reporter cells; activation, % at 5 µM; 320,000 tested, 2.5% active; AID 2796, 2010; in the data active = activation above about 47%;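 also: 0% = vehicle wells and 100% = reference agonist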
# AHR act cf – AHR activators, confirmation, cell-based, luminescence, luciferase reporter, human; shares compounds with AHR activator; human cells, AHR-responsive luciferase reporter; activation, % at 9 µM; 2,300 tested, 87% active; in the data active = activation above about 49%;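 also: HepG2 hepatoma cells carrying a DRE-driven firefly luciferase reporter; 0% = vehicle wells and 100% = reference agonist wells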
# PXR counter – human PXR activators, counter-screen for AHR activator project, cell-based, luciferase luminescence; shares compounds with AHR activator; cell-based PXR reporter; activation, % at 11.6 µM; 2,300 tested, 88% active; AID 434939, 2010; in the data active = activation above about 11%;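 also: human hepatoma DPX-2 cells expressing full-length human PXR; 0% = DMSO and 100% = reference agonist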
# Numbers without * were called inactive; x = no result given. Most compounds without a hit are left out; they make up all but 5.7% or so of the library.
SMILES,DAX1 inh-1,ssDAF-12 act,hcDAF12 agonist,hgDAF12 agonist,DAX1 inh-2,AHR activator,AHR act cf,PXR counter
CCOc1ccccc1NC(=O)Nc1ccncc1,0,-1,-4,2,0,139*,86*,18*
Cc1ccc(-c2nc3ncccc3o2)cc1NC(=O)C(C)(C)C,0,0,-1,-2,0,91*,91*,32*
c1ccc2c(-c3nc(-c4ccncc4)no3)cccc2c1,0,-1,1,3,1,99*,114*,15*
O=c1[nH]c(/C=C/c2ccccc2OC(F)F)nc2c1cnn2-c1ccccc1,-1,-1,-1,3,-1,85*,16,33*
Cc1cc(Br)cn2c(Cc3ccccc3C(F)(F)F)c(-c3cccc(Br)c3)nc12,-1,-1,-1,-4,x,x,x,x
COc1cc(C)c(S(=O)(=O)Nc2ccccc2F)cc1C,0,-1,-1,-2,2,4,x,x
COC(=O)c1ccccc1NC(=O)Cn1ccnc1,0,-2,-1,0,0,104*,84*,x
Cc1ncc(CO)c(/C=N/Nc2ccc(C(F)(F)F)cn2)c1O,-2,-2,-1,-8,-2,81*,2,15*
COCCOC(=O)c1[nH]c2c(c1C)C(=O)CC(c1ccc(F)cc1)C2 (stereo unspecified),-4,-2,-3,2,-4,46,x,x
O=C(Nc1nc2ccccc2s1)c1ccc(OCC2CCCO2)cc1 (stereo unspecified),1,-1,3,0,-3,112*,69*,8
Cc1ccc(-n2cc(C(=O)c3ccc(N4CCN(C)CC4)cc3)nn2)cc1Cl,0,-2,0,-4,2,90*,1,15*
CCOC(=O)c1sc(/S(C)=N\S(=O)(=O)c2cccc(Cl)c2)c2c1CCC=C2 (stereo unspecified),0,-1,-1,0,-1,0,x,x
O=Cc1cscc1[B-](F)(F)F,-1,-1,-2,-1,x,x,x,x
CCN(CC(=O)NCc1ccc(Cl)cc1)C(=O)c1cccc(S(=O)(=O)Nc2ccc(OC)cc2)c1,-2,-1,-2,0,-1,0,x,x
Nc1ccc2oc(-c3cccc(Br)c3)nc2c1,x,x,x,x,1,17,x,x
COc1ccc(/C=N/NC(=O)c2nc(Cl)c(Cl)c(N)c2Cl)cc1COc1ccc(F)cc1F,-1,1,5,2,0,84*,97*,60*
CC(C)(C)OC(=O)N1CCC(NC(=O)c2[nH]c(C(F)(F)F)nc2-c2ccccc2)CC1,-1,0,-1,3,x,x,x,x
O=C(Nc1cccc2ccccc12)c1cc2c(cc1Br)OCO2,0,-1,2,0,-1,82*,95*,120*
COC(=O)c1nc(NNC(=O)c2ccccc2)sc1-c1ccccc1,0,-1,0,-2,1,0,x,x
Cc1c(C2(O)CCCCC2)[nH]c2ccc(C(F)(F)F)cc12,-1,-1,2,-6,-1,80*,81*,44*
O=C(/C=C/c1ccccn1)c1cc(Cl)cc(Cl)c1O,-2,-2,0,-6,-4,83*,113*,219*
CCCCS(=O)(=O)N1CCC(C(=O)NCC2CCCO2)CC1 (stereo unspecified),0,-1,2,4,0,-2,x,x
CC(=O)c1ccc2c(c1)CC1(C2)Cc2cc3c(cc2C1)C(=O)CC3 (stereo unspecified),-5,-1,-3,1,-3,x,x,x
O=C(OCc1ccccc1)/C(=C/c1cccc2ccccc12)NC(=O)c1ccccc1,0,-1,1,-1,0,5,x,x
Cc1onc(-c2c(F)cccc2Cl)c1C(=O)NC(C)c1ccccc1 (stereo unspecified),0,-1,0,0,-1,-1,x,x
SMILES,DAX1 inh-1,ssDAF-12 act,hcDAF12 agonist,hgDAF12 agonist,DAX1 inh-2,AHR activator,AHR act cf,PXR counter
N=c1c(C(=O)NC2CCCC2)cc2c(=O)n3ccccc3nc2n1C1CCCC1,0,-1,1,0,2,6,x,x
COc1ccc(CNC(=O)CN(C)Cc2ccc(C(C)(C)C)cc2)cc1,0,-1,-1,0,0,-2,x,x
Cc1cccc(NC(=S)Nc2cccc(C(F)(F)F)c2)n1,-1,-1,0,3,0,104*,125*,23*
CC(=O)Nc1ccc(/C=C/c2nc(-c3ccccc3O)n[nH]2)cc1,0,-2,-2,3,0,81*,104*,7
COc1ccc(CNS(=O)(=O)c2ccccc2Br)c(OC)c1,0,-1,0,1,x,x,x,x
COc1ccc(OC)c(-c2csc(NC(=O)COC(=O)c3ccc(NC(=O)CC#N)cc3)n2)c1,x,x,x,x,0,80*,27,9
COc1ccccc1-n1c(SCC(=O)NCC2CCCO2)nc2c([nH]c3ccccc32)c1=O (stereo unspecified),-1,1,2,0,1,90*,127*,164*
C=CCc1c(C)nc(SC)nc1Nc1ccccc1,-1,-1,-3,1,-1,104*,58*,105*
COc1ccc(-c2cc(C(=O)N3CCOCC3)no2)cc1OC,1,-1,-1,6,1,6,x,x
O=C(O)CSc1nnc(NC(=O)c2ccc3c(c2)OCO3)s1,0,-2,0,-1,-2,-9,x,x
COc1ccc2c(c1)c(/C=N/Nc1nc3ccccc3[nH]1)c(C)n2C,-2,-1,-2,-9,-2,98*,63*,40*
O=C1NC[C@H](CCCCN2C[C@H](Cc3ccc(O)cc3)N(CCc3ccccc3)C(=O)C2=O)N(Cc2ccccc2)C1=O,-1,-1,1,1,x,x,x,x
c1ccc2c(-c3nc4ccccc4[nH]3)cccc2c1,-4,-1,-1,5,-3,x,x,x
